Reference: PubChem BioAssay
Potency and affinity values are given separately. The source made the active and inactive calls. A call without a number means that no potency is given here. How the calls were made is not given here.

These compounds were tested against Plasmodium falciparum protein kinase 6 (PK6, PF3D7_1337100) (UniProt Q8IDW1) (assay: PfPK6 kinase inhibitors, biochemical, TCAMS library (AID 1159586)). Settings: recombinant PfPK6, Kinase-Glo ATP depletion luminescence.
Plasmodium falciparum protein kinase 6 (PK6, PF3D7_1337100), sequence (Q8IDW1 1-305): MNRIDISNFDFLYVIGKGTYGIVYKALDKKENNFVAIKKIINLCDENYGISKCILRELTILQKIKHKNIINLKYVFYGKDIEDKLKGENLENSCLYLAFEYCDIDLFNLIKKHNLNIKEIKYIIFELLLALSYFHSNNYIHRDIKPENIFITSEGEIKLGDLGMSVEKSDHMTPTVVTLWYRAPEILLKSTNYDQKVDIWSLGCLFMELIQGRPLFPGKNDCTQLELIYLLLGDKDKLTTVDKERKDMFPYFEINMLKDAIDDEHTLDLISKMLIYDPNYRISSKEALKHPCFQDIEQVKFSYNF

Structure (SMILES)	outcome
CC(C)(C)c1ccc(Cc2cccc3nc(N)nc(N)c23)cc1	inactive
CCn1c(O)c(N=NC(=S)N2CCCC2)c2ccccc21	inactive
CCOC(=O)c1nc2ccc(SC3CCCCC3)cn2c1Br	inactive
CCCCOc1c(CCNCCCCNCCc2cc(OC)c3ccccc3c2OCCCC)cc(OC)c2ccccc12	inactive
CCOc1cc(Cc2cnc(N)nc2N)ccc1OC	inactive
Cc1nc(N)nc(N)c1-c1ccc(Br)c(Br)c1	inactive
CCCOc1cc2c(cc1OCCC)C(C=Cc1ccc(Cl)cc1Cl)=NC(C)C2 (centres undefined)	inactive
COc1ccc(OC)c(CC2c3ccc(Br)c(O)c3CCN2C)c1 (centres undefined)	inactive
COc1cc(Cc2cnc3nc(N)nc(N)c3c2C)cc(OC)c1OC	inactive
Cc1nc(NCc2ccccc2)cc(Nc2cc(NCc3ccccc3)nc(C)n2)n1	inactive
CCc1nc(N)nc(N)c1-c1ccc2c(c1)CCCC2	inactive
Cc1[nH]c(C)c(-c2ccc(Oc3ccc(Cl)cc3)cc2)c(=O)c1Cl	inactive
Cc1c(C(C)(C)C)ccc2nc(N)nc(N)c12	inactive
COc1cc(Cc2cnc(N)nc2N)cc(OCCCCNS(=O)(=O)C(F)(F)F)c1OC	inactive
Nc1nc(N)c2cc(Cc3ccc([N+](=O)[O-])cc3)cnc2n1	inactive
CCC(C)c1cnc2nc(N)nc(N)c2c1C (centres undefined)	inactive
NC(N)=NC(=O)Nc1ccc(Cl)c([N+](=O)[O-])c1	inactive
CCCc1cc(OC)c(CC2c3cc(O)c(Cl)cc3C(c3ccccc3)CN2C)cc1OC (centres undefined)	inactive
CC1CN=C(c2ccc(NC(=O)Nc3ccc(C4=NCC(C)N4)cc3)cc2)N1 (centres undefined)	inactive
